Screening results from PubChem.
D1 PAM = enhances dopamine response at the human D1 receptor | P21728 | HEK293 TREx D1 cells, calcium flux, dopamine EC20 potentiation | 0.036% of 360,000 active | potentiation, % at 10 µM; in the data active = potentiation above about 30%
Target sequence (P21728 whole entry, looked up): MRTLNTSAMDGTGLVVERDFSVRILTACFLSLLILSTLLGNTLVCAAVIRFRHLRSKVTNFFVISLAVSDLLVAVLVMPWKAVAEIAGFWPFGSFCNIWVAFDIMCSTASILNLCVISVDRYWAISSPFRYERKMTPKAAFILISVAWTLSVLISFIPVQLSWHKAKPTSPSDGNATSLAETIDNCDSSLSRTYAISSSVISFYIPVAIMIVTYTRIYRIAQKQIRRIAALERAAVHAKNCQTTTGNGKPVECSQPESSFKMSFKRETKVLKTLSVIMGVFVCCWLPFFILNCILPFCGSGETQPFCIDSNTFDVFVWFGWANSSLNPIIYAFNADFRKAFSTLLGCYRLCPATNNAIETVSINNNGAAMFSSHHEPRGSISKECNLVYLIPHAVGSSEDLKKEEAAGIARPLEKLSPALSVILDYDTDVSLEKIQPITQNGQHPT
LDHA block = inhibitors of human lactate dehydrogenase A; purified LDHA, NADH/diaphorase-resazurin fluorescence; stronger effect = lower value; AID 1347041; 0.15% of 480,000 active; P00338; activity change, % (values are at about 110 or 230 µM); in the data active = activity change below about -30%
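Human LDH5 at 2 nM final in Tris HCl pH 7.4 with 0.06 mM NADH and 0.2 mM pyruvate, reacted 5 minutes at room temperature. Remaining NADH coupled via diaphorase/resazurin; resorufin fluorescence read at 0 and 20 minutes, normalized to enzyme-free and DMSO wells.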
TRHR ag = TRH receptor (human) agonism. P34981. TRHR cells, calcium flux fluo-8, FDSS agonist mode. activation, % at 2 µM. 0.18% of 360,000 active
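Agonist-mode FDSS calcium read (Ex 480/Em 530, 1 s cycles) in 1536-well TRHR cells with fluo-8 dye, after 10-cycle baseline and 23 nL compound addition; TRH at EC20 (10 nM final) added afterwards for the enhancer phase.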
D1 antag = blocks dopamine activation of the human D1 receptor; HEK293 TREx D1 cells, calcium flux, dopamine EC80; stronger effect = lower value; activity change, negative = inhibition, % at 10 µM; 3.2% of 360,000 active; in the data active = activity change below about -30%
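Using tetracycline-induced force-coupled D1 Hek293 cells and a calcium dye, signals were followed for 180 s after compound, then for 180 s after EC80 dopamine, to detect inhibitors.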
D1 ag = human D1 receptor agonism. P21728. HEK293 T-REx D1 cells, calcium flux, agonist mode. activation, % at 2 µM. 1% of 360,000 active. AID 504660
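Agonism was scored from calcium flux recorded over 180 s (1 read/s) after pintool compound addition, following a 10-cycle baseline. Cells were inducible force-coupled HEK293 TREx D1, plated overnight at 30 C and loaded with no-wash calcium dye.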
TRHR enhancer = allosteric enhancers of human TRH receptor. TRHR cells, fluo-8 calcium fluorescence, EC20 TRH enhancement. 0.66% of 360,000 active. enhancement, % at 2 µM. AID 493056; in the data active = enhancement above about 30%
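Enhancer read-out: after compound pinning and an initial kinetic agonist-mode read, an EC20 of TRH (10 nM final) was injected and fluo-8 calcium signal (Ex 480/Em 530) followed at 1 s/cycle for 100 cycles in TRHR-expressing cells.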
Hits are given with their value; i = inactive; nt = no result given. Sampled rows, rich in hits. Any-hit rate of the full collection: about 3.6%. Cut-off read from the data, not from the text of the source, unless noted: active = activation above about 30%; inactive = the rest.

SMILES	D1 PAM	LDHA block	TRHR ag	D1 antag	D1 ag	TRHR enhancer
C=CCN(CC(N)=O)Cc1cccs1	nt	i	nt	nt	nt	nt
CCOc1ccc(/C=C/c2nc(C#N)c(NC3CCCCC3)o2)cc1	i	i	i	-38	i	i
Cc1ccc(NC(=O)c2c(F)cccc2Cl)cc1NS(C)(=O)=O	i	i	i	i	i	38.3
Cc1cc(C(=O)COC(=O)c2ccccn2)c(C)n1Cc1ccccc1	nt	i	nt	nt	nt	nt
CC(C)C(=O)N1c2ccccc2NC2=C(C(=O)CC(C)(C)C2)C1c1cccnc1 (stereo unspecified)	nt	i	nt	nt	nt	nt
CCN1CCN(CCNC(=O)c2ccc3nc(-c4cccc(C)c4)c(-c4cccc(C)c4)nc3c2)CC1	i	i	i	i	63	i
COc1ccc(C2c3c(-c4ccccc4)n[nH]c3C(=O)N2c2ccc(C(=O)O)cc2)c(OC)c1 (stereo unspecified)	i	i	i	-35	i	i
CC(OC(=O)CCCN=C1NS(=O)(=O)c2ccccc21)C(=O)Nc1ccc(F)c(F)c1F (stereo unspecified)	i	i	i	i	33	i
COc1ccc(C(=O)Oc2c(C)cc(C(O)(C(F)(F)F)C(F)(F)F)cc2C)cc1	nt	i	nt	nt	nt	nt
CC(=O)NC(C)(C)Cc1ccc(O)c(Br)c1	nt	i	nt	nt	nt	nt
COc1ccc(C)cc1B(O)O	nt	i	nt	nt	nt	nt
CN(C)c1ccc(NC(=O)c2ccc(C(C)(C)C)cc2)cc1	nt	i	nt	nt	nt	nt
Cc1ccc2[nH]c(-c3ccccc3)c(-c3ccccc3)c2c1	nt	i	nt	nt	nt	nt
COc1ccc(/C(O)=C2/C(=O)C(=O)N(CCCN3CCOCC3)C2c2ccc(C)cc2)cc1 (stereo unspecified)	i	i	i	i	i	i
COC(=O)c1ccc([C@H]2Nc3ccc(S(=O)(=O)Nc4cccc(C)c4)cc3[C@H]3C=CC[C@H]32)cc1	i	i	i	-85	i	i
CCN1CCN(c2ccc(NC(=O)c3ccc(Br)o3)cc2)CC1	i	i	i	i	i	33
Cc1cccc(NC(=O)CCc2c[nH]c3ccccc23)c1C	nt	i	nt	nt	nt	nt
O=C(Cc1ccc(Cl)cc1Cl)NCc1cccnc1	i	i	i	-41.5	i	i
O=S1(=O)CCN2C(c3cc(Cl)ccc3Cl)=CSC2=N1	nt	i	nt	nt	nt	nt
O=C(O)CCCN1C(=O)C(=O)/C(=C(/O)c2ccccc2)C1/C=C/c1ccccc1 (stereo unspecified)	i	i	i	-31	i	i
O=C(NCc1ccncc1)c1ccc(Br)o1	i	i	i	i	i	i
Cc1cc(C)c(OCCCCNCc2ccccc2)c(Cl)c1	i	i	i	i	i	i
S=c1[nH]nc(Nc2cccc3ccccc23)s1	i	i	i	-33	i	i
COC(=O)CN1C(C(=O)c2ccccc2)=C(OC(=O)c2ccc(F)cc2)c2ccccc2S1(=O)=O	i	i	i	-78	i	i
CN(c1ccccc1)S(=O)(=O)c1cccc(NC(=O)c2cc(=O)c3ccccc3o2)c1	i	i	i	-33.9	i	i
SMILES	D1 PAM	LDHA block	TRHR ag	D1 antag	D1 ag	TRHR enhancer
COc1ccc(-n2ncc(C(=O)N3CCOCC3)c2C2CCN(C(=O)OC(C)(C)C)CC2)cc1	i	i	i	i	i	i
Cc1ccccc1OCC(=O)Nc1c(NC2CCCCC2)c2ccccc2oc1=O	nt	i	nt	nt	nt	nt
O=C(NCc1cccnc1)c1ccc(Br)o1	i	i	i	-31.6	i	i
CCCN(C(=O)C(NC(=O)c1ccccc1)C(C)C)c1c(N)n(Cc2ccccc2)c(=O)[nH]c1=O (stereo unspecified)	i	i	i	-77	i	i
COc1ccccc1C1CC(c2ccc(NS(C)(=O)=O)cc2)=NN1S(=O)(=O)c1ccccc1 (stereo unspecified)	i	i	i	i	i	i
O=C(NCCN1CCCC1)c1ccc(Br)cc1	31.4	i	i	i	i	i
CNC(=S)N/N=C(\C)c1ccc(Cl)c(Cl)c1	i	i	i	i	i	i
CCOC(=O)N1CCC(N(CCCOC)C(=O)Nc2cccc(OC)c2)CC1	i	i	i	-31	i	i
O=C(CCSc1ccc(Cl)cc1)N1CCCCCC1	i	i	i	i	i	i
CC(C)CCNC(=S)Nc1ccc([N+](=O)[O-])cc1	i	i	i	-45.6	34.3	i
COc1ccc(C(=O)N/N=C(/C)c2cccc(NC(=O)c3ccccc3F)c2)cc1	i	i	i	i	i	i
